PrPC TRFRET: inhibitors of human cell surface prion protein PrPC, primary screen, cell-based, TR-FRET | Major prion protein (Homo sapiens), P04156 | TR-FRET read-out | inhibition, % at 13.8 µM | actives 0.43% (n = 370,000) | AID 720596, 2013; in the data active = inhibition above about 24%; note: 0% = median of the test wells and 100% = reference compound wells
Mtb FBA inh: Mtb FBA enzyme inhibitors, primary screen, biochemical, fluorescence, strain H37Rv | Fructose-bisphosphate aldolase (Mycobacterium tuberculosis (strain ATCC 25618 / H37Rv)), … | purified M. tuberculosis FBA, fluorescence read-out | inhibition, % at 1 µM | actives 2.3% (n = 360,000) | AID 588726, 2011; in the data active = inhibition above about 27%;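 note: 0% = vehicle and 100% = reference inhibitor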
Target sequence (P9WQA3 whole entry, looked up): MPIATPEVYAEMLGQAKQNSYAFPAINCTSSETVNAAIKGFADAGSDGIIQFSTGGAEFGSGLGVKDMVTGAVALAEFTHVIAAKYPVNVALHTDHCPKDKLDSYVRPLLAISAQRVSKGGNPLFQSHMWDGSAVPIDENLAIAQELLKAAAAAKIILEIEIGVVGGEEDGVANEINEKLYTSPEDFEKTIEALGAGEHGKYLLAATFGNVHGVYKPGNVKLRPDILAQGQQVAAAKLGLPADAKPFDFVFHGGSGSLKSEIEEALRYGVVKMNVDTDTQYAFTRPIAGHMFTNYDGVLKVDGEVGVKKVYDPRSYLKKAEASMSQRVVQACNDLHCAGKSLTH
BH1578 lux ind: inducers of Vibrio cholerae quorum light production without autoinducers, primary screen, BH1578 luxS cqsA deficient, single point; actives 0.16% (n = 350,000); AID 588436, 2011; V. cholerae BH1578 lux reporter, luminescence, 6 h; activation, % at 18.7 µM; in the data active = activation mostly above about 9.7%, no sharp cut-off
SARS 3CLpro inh: SARS-CoV 3CLpro protease inhibitors, primary screen, biochemical, quenched FRET. AID 1706, 2009. actives 0.14% (n = 290,000). Replicase polyprotein 1ab (Severe acute respiratory syndrome coronavirus), P0C6X7. recombinant SARS-CoV 3CLpro, quenched FRET peptide cleavage. inhibition, % at 6 µM; in the data active = inhibition above about 12%
GDH-TPI inh: GDH-TPI coupling enzyme inhibitors, primary screen, artefact control for M. tuberculosis FBA inhibitor project, biochemical, absorbance, full deck. AID 588335, 2011. GDH-TPI coupled enzyme counterscreen, NADH absorbance. inhibition, % at 4.8 µM. actives 1.2% (n = 360,000); in the data active = inhibition above about 30%;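 note: 0% = DMSO wells and 100% = wells lacking the enzyme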
* = called active by the depositor; i = inactive; nt = no result shown; + = active, no number. In the library only some 3.9% were active in any assay of this set; here they are far more common.

SMILES	PrPC TRFRET	Mtb FBA inh	BH1578 lux ind	SARS 3CLpro inh	GDH-TPI inh
COc1ccc(-c2ccc3c(c2)CN(C(=O)C(C)(C)C)Cc2cnnn2-3)cc1	2	140*	nt	nt	nt
COc1ccc(/C=N/Nc2cc(C)nc(N)n2)cc1	-11	-1	-2	-3	35*
O=C(c1cnc2n(c1=O)CCS2)N1CCN(c2ccccc2Cl)CC1	nt	nt	nt	-1	nt
C[C@@H](c1ccccc1)N1C[C@@H](COCc2ccccc2)Oc2cc(N3CCC[C@H]3C(N)=O)ccc2S1(=O)=O	13	nt	nt	nt	nt
COc1cccc(CN(C)Cc2cc(=O)oc3cc(O)c(Cl)cc23)c1	-13	164*	i	-5	9
Cc1ccc(NCc2ccc(C)s2)cc1	nt	nt	nt	10	nt
CCCOC1CCCN(C(=O)CCc2nnc(CCCCc3ccccc3)o2)C1 (stereo not drawn)	13	1	i	2	-1
Cc1c(-c2ccccc2)nc(N)c(C#N)c1-c1ccco1	0	18	i	-1	5
Nc1nnnn1/N=C/c1ccc(O)cc1	-5	7	2	3	15
C=CCN1c2ccccc2[C@]23C[C@@H](C(=O)OC)N(C(=O)c4cccs4)C2=NC(C(=O)OC)=C(C(=O)OC)[C@H]13	4	1	0	nt	13
Cc1cc(C)cc(C(=O)NCCCN2CCOCC2)c1	-4	0	i	6	4
CN(C)c1ccc(/C=C/C(=O)c2ccc3c(c2)OCCO3)cc1[N+](=O)[O-]	-7	-11	i	2	15
CN(C)S(=O)(=O)c1cccc(NC(=O)c2c[nH]c3ccccc23)c1	-2	78*	i	2	-2
Cc1cc(=O)n2nc(N3CCCC(C(=O)N4CCc5ccccc54)C3)sc2n1 (stereo not drawn)	nt	1	17*	-4	4
CCCCNC(=O)C[C@@H]1C[C@@]2(C(=O)OCC)CCC=C2N(Cc2ccc(Cl)cc2Cl)C1=O	-10	nt	nt	nt	nt
N#CC1=C(N)C(C#N)(C#N)C(c2cccnc2)C2CC(c3ccccc3)CC=C12 (stereo not drawn)	nt	0	25*	-8	0
CC1(C)CC(=O)c2sc(NC(=O)c3ccco3)nc2C1	-7	0	0	-4	26
CCN1C(=O)S/C(=C/c2ccsc2)C1=O	2	-2	-1	0	39*
COCC(C)N1CCC(n2nccc2NC(=O)CCCc2ccccc2)CC1 (stereo not drawn)	7	-1	i	-2	3
C/C(=N\NC(=O)c1cccc2ccccc12)c1ccccn1	-4	0	i	4	10
COc1cccc(Cc2n[nH]c(=S)n2Cc2ccco2)c1	6	-1	-1	-1	5
COc1ccc(Oc2coc3cc(O)ccc3c2=O)cc1	-1	17	i	2	45*
COC(=O)[C@@]1(Cc2ccc(F)cc2)[C@H]2c3cc(C(=O)N(C)C)n(Cc4ccc(C)c(F)c4F)c3C[C@H]2CN1C(=O)c1ccccc1	1	nt	nt	nt	nt
COc1ccccc1/C=N/N1C(=O)c2cccc3cccc(c23)C1=O	-38	3	0	-2	34*
COc1ccc(-c2nc(C#N)c(N3CCCCC3)o2)cc1	10	+	-1	5	6
SMILES	PrPC TRFRET	Mtb FBA inh	BH1578 lux ind	SARS 3CLpro inh	GDH-TPI inh
COc1ccc(-c2noc(C3CCCN(C(=O)Nc4cc(C)cc(C)c4)C3)n2)cc1 (stereo not drawn)	6	nt	nt	nt	nt
COc1cccc(C(=O)OCC(=O)N2CCc3ccccc3C2)c1OC	0	5	1	nt	-4
O=C(N/N=C/c1ccco1)c1cc(-c2cccc(Br)c2)nc2ccccc12	6	-1	0	1	41*
Cc1cc2c(c(=O)o1)[C@@]1(C(=O)N(C)c3ccccc31)C1=C(CC(C)(C)CC1=O)O2	-3	nt	nt	nt	nt
S=c1[nH]nc(-c2cccnc2)n1/N=C/c1ccccc1	1	6	1	-1	8
COc1cc(/C=N/Nc2nc(=O)[nH]nc2C)cc([N+](=O)[O-])c1O	-5	-12	1	3	38*
O=C(CNC(=O)/C=C/c1ccco1)N=Nc1c(O)[nH]c2ccccc12	-13	2	2	2	23
O=C(NCC1CCCO1)c1ccc2c(c1)N(Cc1ccc(Cl)cc1)CCS2 (stereo not drawn)	-9	132*	i	nt	12
CCCCc1cc(=O)oc2cc(C)cc(OCC(=O)N3CCC(C(N)=O)CC3)c12	-3	18	-1	-2	11
COc1ccc2[nH]c(C(=O)NCc3ccccc3)c(C)c2c1	7	40*	-1	-1	3
C/C(=N/NC(=O)c1ccncc1)c1cc2ccc(O)cc2oc1=O	-2	+	i	0	10
CC1(C)Cc2ccccc2-c2nc(NCCCO)[nH]c(=O)c21	2	200*	i	4	11
O=C(N/N=C/c1c(O)n(CCC2=CCCCC2)c(=O)[nH]c1=O)c1ccccc1	1	9	i	6	34*
CN1C(=O)N(C)C(=O)C2(Cc3cc(N)ccc3N3CCN(c4ccccc4F)CC32)C1=O (stereo not drawn)	0	nt	nt	2	nt
CC1CC(C)CN(C(=O)COC(=O)c2ccc3c(c2)OCCO3)C1 (stereo not drawn)	-6	-2	-7	nt	-10
COc1ccc(/C=C(/NC(=O)c2ccc(Br)o2)C(=O)Nc2cccc(C(=O)O)c2)cc1	0	3	i	nt	34*
CCOc1ccccc1C(=O)NCC(=O)NNC(=O)c1cccc(S(=O)(=O)Nc2ccc(OC)cc2)c1	5	0	536*	nt	4
COc1cc(/C=C2\SC(=O)NC2=O)ccc1Oc1cnccn1	-2	-2	i	-1	36*
CN1C(=O)C(=Cc2ccccc2Oc2ccc(Cl)cc2)C(=O)N(C)C1=O	2	131*	i	10	2
COc1cc(=O)n(C)c2cc(N(C)C)ccc12	4	156*	i	-2	33*
Cc1cccc(NC(=O)C2CC(=O)N/C(=N/N=C/c3ccco3)S2)c1 (stereo not drawn)	2	-2	-1	0	57*
O=C(OCc1cn([C@@H]2CN(Cc3cccs3)[C@@H](c3ccc(Cl)cc3)C[C@H]2O)nn1)c1ccccc1	-6	-1	-1	nt	4
CN(c1ccccc1)S(=O)(=O)c1cccc(NC(=O)C2CC(=O)N(Cc3ccccc3)C2)c1 (stereo not drawn)	11	2	i	4	0
O=C(O)c1cccc(Cn2c(Cl)c(/C=N/NC(=O)c3ccccc3Cl)sc2=O)c1	1	1	0	-4	41*
Cc1cc(-c2nc3cccnc3s2)ccc1NS(=O)(=O)c1cccs1	8	+	-1	-5	42*
Cc1nc2ccc(S(=O)(=O)Nc3ccc(-c4nc5cccnc5s4)cc3)cc2s1	5	+	-1	0	31
